# Source: PubChem BioAssay AID720647 (Broad Institute, 2013)
# The campaign covered roughly 380,000 compounds. About 1,300 (0.34%) were called active.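 Rule for the calls: active = drop in luminescence signal, shown as inhibition above about 50% in the replicate tests (limit read from the data, passing the limit was not always enough); inconclusive = probably only some replicates passing the limit; inactive = the rest.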 The entries come from a sample that favours actives as a whole.
# Tested on: Drosophila bursicon receptor LGR2 (rickets)
# Assay: inhibitors of bursicon-induced LGR2 CRE-luciferase signal, primary screen, cell-based, HEK293, CRE-luciferase reporter, bursicon stimulation (AID 720647);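 note: agonist challenge used bursicon conditioned medium at about half maximal strength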
# Settings: bursicon-stimulated, 4 h, at 9.99 µM, stronger effect = higher value
row,SMILES,inhibition
1,COCC(=O)N1[C@H](C(=O)N2CCN(C)CC2)[C@@H](CO)[C@@H]2Cn3c(ccc(C4=CCCC4)c3=O)[C@@H]21,-13.3% (inactive)
2,O=C(Nc1nc2ccccc2s1)c1ccc2c(c1)OCO2,79.6% (active)
3,C[C@@H]1CCCCO[C@H](CN(C)C(=O)NC2CCCCC2)[C@@H](C)CN([C@H](C)CO)C(=O)c2cc(NS(=O)(=O)c3ccc(F)cc3)ccc2O1,-5.15% (inactive)
4,Cc1ccc(-c2cn3cc([N+](=O)[O-])ccc3n2)cc1,67.1% (active)
5,CCC(=O)N(C)C[C@@H]1Oc2cc(-c3ccc(C#N)cc3)ccc2S(=O)(=O)N([C@@H](C)CO)C[C@@H]1C,-4.05% (inactive)
6,COc1cncc(-c2cnc3sc(NCCc4ccccn4)nn23)c1,20.8% (inactive)
7,COCC(=O)Nc1ccc2c(c1)OC[C@H](C)N(C(=O)c1cnccn1)C[C@@H](C)[C@@H](OC)CN(C)C2=O,10.6% (inactive)
8,N#C[C@@H]1[C@H](c2ccc(C#Cc3ccccc3F)cc2)[C@H](CO)N1C(=O)C1CCCCC1,74.8% (active)
9,C/C(=N/OC(=O)c1c(-c2c(F)cccc2Cl)noc1C)c1cnccn1,32.3% (inactive)
10,C[C@H]1CN([C@@H](C)CO)S(=O)(=O)c2ccc(-c3cccc(C#N)c3)cc2O[C@H]1CN(C)CC1CC1,-1.41% (inactive)
11,COc1cccc2cc(C(=O)NCc3ccc(C)cc3)c(=N)oc12,-0.361% (inactive)
12,COc1ccc(-c2nc(-c3ccccc3)no2)c(OC)c1,91.2% (active)
13,O=C(C1CCCCC1)N1[C@H](CO)[C@@H](c2ccccc2)C12CN(Cc1cccc(Cl)c1)C2,1.64% (inactive)
14,Cc1nc(NC(=O)c2ccc3c(c2)OCCO3)ccc1Br,-47% (inactive)
15,C[C@@H]1CCCCO[C@H](CN(C)CC2CC2)[C@@H](C)CN([C@H](C)CO)C(=O)c2cc(NC(=O)Cc3ccccc3)ccc2O1,2.52% (inactive)
16,Cc1ccc(NC(=O)C2CCCN2C(=O)OCc2ccccc2)cc1C (stereo not given),1.81% (inactive)
17,C[C@@H]1CN([C@@H](C)CO)C(=O)c2cc(NC(=O)Cc3ccccc3)ccc2O[C@H]1CN(C)CC1CC1,-1.21% (inactive)
18,COc1cc(Cl)c(C)cc1NC(=O)COC(=O)c1cc(SC)ccc1Cl,7.1% (inactive)
19,O=C(c1ccc(F)cc1)N1CC2(C1)[C@H](c1ccccc1)[C@@H](CO)N2Cc1ccccn1,-5% (inactive)
20,Cc1ccc(S(=O)(=O)NCC[C@@H]2CC[C@@H](NC(=O)CCN3CCCCC3)[C@@H](CO)O2)cc1,3.54% (inactive)
21,N#C[C@@H]1[C@@H](c2ccc(C#Cc3cccc(F)c3)cc2)[C@H](CO)N1C(=O)C1CCOCC1,-34.2% (inactive)
22,CC(C)CC#Cc1ccc([C@H]2[C@H]3CN(C(=O)CN4CCOCC4)CC(=O)N3[C@H]2CO)cc1,-1.92% (inactive)
23,Cc1noc(C)c1NC(=O)Nc1ccc2c(c1)C(=O)N([C@@H](C)CO)C[C@@H](C)[C@H](CN(C)Cc1ccc(C(F)(F)F)cc1)O2,-7.29% (inactive)
24,O=C(Nc1ccccc1F)N1CC(=O)N2[C@H](C1)[C@H](c1ccc(C#Cc3ccc(F)cc3)cc1)[C@@H]2CO,5.08% (inactive)
25,Cc1nc(=O)c(-c2ccccc2)c(C)n1-c1ccc(Br)cc1,4.28% (inactive)
26,COc1ccccc1C#Cc1ccc([C@H]2[C@@H](C#N)N(C(=O)C3CCCCC3)[C@@H]2CO)cc1,18.3% (inactive)
27,COc1ccc(S(=O)(=O)N[C@H]2C=C[C@@H](CC(=O)O)O[C@@H]2CO)cc1,14.6% (inactive)
28,CO[C@H](CN(C)C(=O)c1cnccn1)[C@@H](C)CN([C@@H](C)CO)S(=O)(=O)c1ccccc1,-6.19% (inactive)
29,CCOc1ccc(NC(=O)C(C)N2C(=O)c3ccccc3C2=O)cc1 (stereo not given),-1.28% (inactive)
30,O=C(O)c1cccc(NC(=S)N/N=C/c2c[nH]c3ccccc23)c1,75.5% (active)
